Experimental data reported in PubChem BioAssay (EPA / NIEHS).
Several values for one entry are separate records, joined by “and”; a condition that tells them apart may be missing. Equal values may be shown once. Records with an inconclusive call do not appear. More than one record can exist for a structure, and the calls need not agree. Activity calls are given as the source filed them. The calls were made as follows: active = hit-call score of the fitted dose curve at least 0.9, where 1 is the maximum; inconclusive = response in the unintended direction; inactive = score below 0.9.

Read-out: not listed separately
Assay: LTEA_HepaRG_LDH_cytotoxicity: Cytotoxicity Assessment in the Life Technologies and Expression Analysis (LTEA) Assay (AID 2283563);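 as to AC50: LDH activity released into spent culture medium as a marker of cell death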
In short: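 Differentiated human HepaRG cells, plated 48 h beforehand, were switched to serum-free induction medium and exposed for 48 h to eight half-log concentrations (top 100 uM) in 0.5% DMSO. LDH was measured in spent medium; activity was fitted relative to DMSO vehicle.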

| Structure (SMILES) | outcome | AC50 |
| --- | --- | --- |
| CN(Cc1cnc2nc(N)nc(N)c2n1)c1ccc(C(=O)N[C@@H](CCC(=O)O)C(=O)O)cc1 | inactive |  |
| OCC(CO)(CBr)CBr | inactive |  |
| Cc1[nH]nc2c1N=C(c1ccccc1Cl)c1cc([N+](=O)[O-])ccc1N2 |  | 61.4 µM (active) |
| O=C(CCCN1CCC(O)(c2ccc(Cl)cc2)CC1)c1ccc(F)cc1 |  | 73.6 µM (active) |
| N=C(N)c1ccc(OCCCCCOc2ccc(C(=N)N)cc2)cc1 |  | 12 µM (active) |
| O=C1NS(=O)(=O)c2ccccc21 | inactive |  |
| CCCCC=O | inactive |  |
| CCCCc1oc2ccccc2c1C(=O)c1cc(I)c(OCCN(CC)CC)c(I)c1 |  | 57 µM (active) |
| CCCCCCCCCCCCOS(=O)(=O)O | inactive |  |
| CCCCC(CC)C(=O)O (stereo not given) | inactive |  |
| CCCCCCCCCCCCCCC | inactive |  |
| CCC(C)c1ccccc1O (stereo not given) | inactive |  |
| O=C(c1ccccc1)c1ccccc1 | inactive |  |
| CN(C)CCOC(c1ccccc1)c1ccccc1 | inactive |  |
| CC(=O)Nc1ccc(O)cc1 | inactive |  |

System: not listed separately
Assay: ATG_XTT_Cytotoxicity: Cytotoxicity Assessment in the Attagene TRANS-FACTORIAL HepG2 Assay (AID 2283584)
In short: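 HepG2 human liver cells, transiently transfected with multiple GAL4-UAS reporter units, were dosed and read at 24 h by XTT as cell number. Loss of signal was fitted relative to DMSO negative control baseline.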

| Structure (SMILES) | outcome |
| --- | --- |
| CN(Cc1cnc2nc(N)nc(N)c2n1)c1ccc(C(=O)N[C@@H](CCC(=O)O)C(=O)O)cc1 | inactive |
| O=S(=O)(c1ccc(OCc2ccccc2)cc1)c1ccccc1O | inactive |
| NNC(=O)CCCCC(=O)NN | inactive |
| CCc1cccc(CC)c1NC(=O)C(=O)O | inactive |
| Cc1ccccc1OCC(=O)O | inactive |
| CC1CCC(CO)CC1 (stereo not given) | inactive |
| CCOC=O | inactive |
| CC1CCC(C(=O)O)CC1 (stereo not given) | inactive |
| Clc1ccc2c(Cl)ccnc2c1 | inactive |
| Cc1[nH]nc2c1N=C(c1ccccc1Cl)c1cc([N+](=O)[O-])ccc1N2 | inactive |
| CCCCCCCCCCCC(=O)O | inactive |
| O=C(CCCN1CCC(O)(c2ccc(Cl)cc2)CC1)c1ccc(F)cc1 | inactive |
| COCC1CCC(CO)CC1 (stereo not given) | inactive |
| N=C(N)c1ccc(OCCCCCOc2ccc(C(=N)N)cc2)cc1 | inactive |
| OCCN1CN(CCO)CN(CCO)C1 | inactive |
| O=C1NS(=O)(=O)c2ccccc21 | inactive |

| Structure (SMILES) | outcome |
| --- | --- |
| C=COC(=O)C(C)(C)CCCCCC | inactive |
| CCCCC=O | inactive |
| CCCCc1oc2ccccc2c1C(=O)c1cc(I)c(OCCN(CC)CC)c(I)c1 | inactive |
| Oc1cc2ccccc2cc1O | inactive |
| CC(C)c1c(C(=O)Nc2ccccc2)c(-c2ccccc2)c(-c2ccc(F)cc2)n1CC[C@@H](O)C[C@@H](O)CC(=O)O | inactive |
| CCCCC(CC)C(=O)O (stereo not given) | inactive |
| C=Cc1ccc(O)c(OC)c1 | inactive |
| CCCCCCCCCCCCCCC | inactive |
| CCC(C)c1ccccc1O (stereo not given) | inactive |
| CC[N+](CC)(CC)Cc1ccccc1 | inactive |
| CCN(CCC#N)c1ccccc1 | inactive |
| Cc1cccc2c1ccc1ccccc12 | inactive |
| O=C(c1ccccc1)c1ccccc1 | inactive |
| CCOC=C(C(=O)OCC)C(=O)OCC | inactive |
| CN(C)CCOC(c1ccccc1)c1ccccc1 | inactive |
| CC(=O)Nc1ccc(O)cc1 | inactive |

Molecular target: Cellular tumor antigen p53 (Homo sapiens) (UniProt P04637)
Sequence (P04637 whole entry, looked up): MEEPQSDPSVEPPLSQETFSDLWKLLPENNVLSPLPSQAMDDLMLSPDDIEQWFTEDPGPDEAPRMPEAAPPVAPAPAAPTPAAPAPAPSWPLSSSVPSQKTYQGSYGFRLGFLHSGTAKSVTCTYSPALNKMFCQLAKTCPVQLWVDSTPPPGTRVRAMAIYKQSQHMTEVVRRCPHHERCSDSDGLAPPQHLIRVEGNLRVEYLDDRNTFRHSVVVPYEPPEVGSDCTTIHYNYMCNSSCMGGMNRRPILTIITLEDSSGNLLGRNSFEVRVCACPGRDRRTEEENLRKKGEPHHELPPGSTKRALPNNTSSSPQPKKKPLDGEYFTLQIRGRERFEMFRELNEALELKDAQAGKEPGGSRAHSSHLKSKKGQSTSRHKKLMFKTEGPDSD
Assay: TOX21_p53_BLA_p2_ratio: Tox21 HCT-116 p53 Agonism Beta-lactamase Assay, Ratio, Phase 2 (AID 2283592)
In short: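 Ratio endpoint: beta-lactamase cleavage of CCF4-AM, blue (460 nm) over green (530 nm). HCT116 reporter line; 16 h treatment, 37C; substrate 2 h RT.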

| Structure (SMILES) | outcome |
| --- | --- |
| O=C(CCCN1CCC(O)(c2ccc(Cl)cc2)CC1)c1ccc(F)cc1 | inactive |
| CCCCc1oc2ccccc2c1C(=O)c1cc(I)c(OCCN(CC)CC)c(I)c1 | inactive |
| O=C(c1ccccc1)c1ccccc1 | inactive |

System: not listed separately
Assay: TOX21_p53_BLA_p3_viability: Viability Assessment in the Tox21 HCT-116 p53 Agonism Beta-lactamase Assay, Phase 3 (AID 2283593);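 also: cells exposed to compound for 16 h before reading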
In short: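 HCT116 cells, 4000/well, dosed 5 h after plating by pin transfer (217-fold dilution from DMSO stock) and incubated 16 h at 37C, 5% CO2. Viability read as ATP luminescence with CellTiter-Glo after 30 min at room temperature.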

| Structure (SMILES) | outcome | AC50 |
| --- | --- | --- |
| O=C(CCCN1CCC(O)(c2ccc(Cl)cc2)CC1)c1ccc(F)cc1 | inactive |  |
| CCCCc1oc2ccccc2c1C(=O)c1cc(I)c(OCCN(CC)CC)c(I)c1 | inactive | 32.3 µM (active) and 51.8 µM (active) |
| O=C(c1ccccc1)c1ccccc1 | inactive |  |
| CN(C)CCOC(c1ccccc1)c1ccccc1 | inactive |  |

Molecular target: Cellular tumor antigen p53 (Homo sapiens) (UniProt P04637)
Assay: TOX21_p53_BLA_p3_ratio: Tox21 HCT-116 p53 Agonism Beta-lactamase Assay, Ratio, Phase 3 (AID 2283596)
In short: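 Cells were seeded at 4000/well, rested 5 h at 37C, then dosed with DMSO compound solutions (217-fold dilution) for 16 h. CCF4-AM substrate was loaded for 2 h at room temperature, and the 460/530 nm emission ratio was fitted for gain of signal versus DMSO.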

| Structure (SMILES) | outcome |
| --- | --- |
| O=C(CCCN1CCC(O)(c2ccc(Cl)cc2)CC1)c1ccc(F)cc1 | inactive |
| CCCCc1oc2ccccc2c1C(=O)c1cc(I)c(OCCN(CC)CC)c(I)c1 | inactive |
| O=C(c1ccccc1)c1ccccc1 | inactive |

Molecular target: Cellular tumor antigen p53 (Homo sapiens) (UniProt P04637)
Assay: TOX21_p53_BLA_p5_ratio: Tox21 HCT-116 p53 Agonism Beta-lactamase Assay, Ratio, Phase 5 (AID 2283599)
In short: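 HCT-116 p53-bla cells (4000/well) plated 5 h, dosed with compound (217-fold DMSO dilution) for 16 h at 37 C; CCF4-AM substrate 2 h at room temperature. Activity is the 460/530 nm emission ratio (405 nm excitation), fitted in gain-of-signal direction versus DMSO.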

| Structure (SMILES) | outcome |
| --- | --- |
| O=C(CCCN1CCC(O)(c2ccc(Cl)cc2)CC1)c1ccc(F)cc1 | inactive |
| CCCCc1oc2ccccc2c1C(=O)c1cc(I)c(OCCN(CC)CC)c(I)c1 | inactive |
| O=C(c1ccccc1)c1ccccc1 | inactive |

System: not listed separately
Assay: TOX21_p53_BLA_p5_viability: Viability Assessment in the Tox21 HCT-116 p53 Agonism Beta-lactamase Assay, Phase 5 (AID 2283600)
In short: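 Luciferase-coupled ATP quantitation of cells treated for 16 h (37C, 5% CO2) with test chemicals delivered in DMSO via a 217-fold dilution; 4000 cells/well; reagent incubated 30 min at room temperature before luminescence reading.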

| Structure (SMILES) | outcome |
| --- | --- |
| O=C(CCCN1CCC(O)(c2ccc(Cl)cc2)CC1)c1ccc(F)cc1 | inactive |
| CCCCc1oc2ccccc2c1C(=O)c1cc(I)c(OCCN(CC)CC)c(I)c1 | inactive |
| O=C(c1ccccc1)c1ccccc1 | inactive |
| CN(C)CCOC(c1ccccc1)c1ccccc1 | inactive |
